From PubChem BioAssay (NCI) come the findings set out here.

About 83,000 compounds went through this panel and 20% of them were active in at least one assay; those are over-represented in the sample as a whole.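 Compound tested at a single concentration for 48 hours in 96-well plates; a percent growth value below 10 was scored as active.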 Unmarked numbers belong to inactive results. The source made the active and inactive calls.

This experiment concerns HL-60(TB) leukemia. Put plainly: NCI-60 one-dose screen, 48 h (100 = growth as untreated, 0 = no growth, -100 = all killed). The settings on record: 10 µM unless noted.
Turning to `C#CCN(C)CCCOc1ccc(N(CC)C(=O)c2cc(C(C)C)c(O)cc2O)cc1Cl`, the growth is -63.8% (active).

Take `COc1ccc2c(c1)c(-c1cc(N)n3nc(-c4cn(C)c5ccccc45)cc3n1)cn2C`: the growth is -33.1% (active). Then `CC(C)CCNC(=O)N/C(N)=N/c1nc2ccccc2s1`, with 55.6%; and `Cn1cc(-c2cc(N)n3nc(-c4c[nH]c5ccc(Cl)cc45)cc3n2)c2cc(Br)cnc21`, with -60.4% (active); and `Cc1ccc(C(=O)C[n+]2cccc3c4ccccc4ccc32)cc1`, with 1.77% (active).

Regarding `O=C(NO)c1ccc(-c2nc3ccc4[nH]ncc4c3c3c2CCCC3)cc1`, the growth is -18.7% (active). In the case of `Cc1ccc(-c2cc(-c3cc4ccccc4nc3Cl)[nH]c(=O)n2)cc1`, the growth was -32.7% (active). With `CN(C)CCCNC(=O)c1cc(NC(=O)c2cc(NC(=O)c3ccc(C#Cc4ccccc4)cc3)cn2C)cn1C`, the growth is -69.6% (active).

On to `COc1c(F)ccc(C(=O)Nc2ccc3nc(NC(=O)C4CCCN(S(=O)(=O)c5ccc(C(C)(C)C)cc5)C4)sc3c2)c1F` (centres undefined), for which the growth was 66.9%. On to `Cc1ccc2c(N)c(C(=O)Nc3ccc(-c4ccccc4)cc3)sc2n1`, for which the growth was 38.7%. Then `CCOC(=O)C1=C(N)N(c2ccccc2)C2=C(C(=O)CC(C)(C)C2)C1c1ccccc1OC` (centres undefined), with 99.2%; and `CN(C(=O)c1ccc(C(C)(C)C)cc1)c1sc2c(c1C#N)CCC(=O)C2`, with 52.4%; and `COc1ccc(C(=O)/C=C/c2ccc(Oc3nc(Nc4ccc(F)cc4)nc(N(C)C)n3)c(OC)c2)cc1`, with 48.1%.

For `O=S(=O)(Nc1ncccn1)c1ccc(-n2c(-c3ccc(Br)cc3)nc(-c3ccccc3)c2-c2ccccc2)cc1`, the growth was 41.2%. Under `CC1[C@H]2[C@H](C[C@H]3[C@@H]4CC=C5c6sc(Nc7cccc(Cl)n7)nc6CC[C@]5(C)[C@H]4CC[C@@]32C)O[C@]12CC[C@@H](C)CO2` (some centres undefined) stands 45.4%.

With `CSc1ccc(C(=O)Nc2ccc3nn(/C(C#N)=C/c4ccccn4)nc3c2)cc1`, the growth was -21.9% (active). On to `CC(C)C1=C[C@@]23CC[C@@H]4[C@](C)(CCC[C@]4(C)C(=O)NCc4ccccc4)[C@H]2C[C@@H]1[C@H]1C(=O)OC(=O)[C@H]13`, for which the growth was 3.62% (active). Take `Cc1nc(Nc2ccccn2)sc1C1=NNC(c2ccccc2F)C1` (centres undefined): the growth was 4.96% (active). Take `COc1ccccc1[C@H]1C(C(=O)c2ccc(Cl)cc2)C2(N[C@@H]1c1ccccc1)C(=O)Nc1ccccc12` (some centres undefined): the growth is -29.6% (active). Regarding `Cc1ccc(NCC(=O)Cn2cc(COc3ccc(C=Nc4cnc5ccccc5c4)cc3)nn2)cc1`, the growth is 101%. Then `O=C(C1=CNC(=S)NC1c1ccc(O)cc1)c1cc2ccccc2oc1=O` (centres undefined), with 79.5%. Take `COc1cccc(NC(=O)c2ccc(NC(=O)CCl)s2)c1`: the growth was -28.2% (active). Under `Cn1cc(-c2cc(N)n3nc(-c4c[nH]c5ccccc45)cc3n2)c2ccccc21` stands -24.5% (active). Then `COC(=O)C[C@](O)(CCCC(C)(C)O)C(=O)O[C@H]1C(OC)=C[C@@]23CCCN2CCc2cc4c(cc2[C@@H]13)OCO4`, with -30.3% (active).

As to `N#Cc1ccc(/C=N/NC(=O)c2[nH]c3ccc(Br)cc3c2-c2ccccc2)o1`, the growth was -25.1% (active). Under `CCCn1cc(-c2nc(Nc3ccc(C(=O)NCCCCNc4cccc5c4C(=O)N(C4CCC(=O)NC4=O)C5=O)cc3)nc3[nH]ccc23)cn1` (centres undefined) stands -36.9% (active); under `COc1ccc(C(=O)/C=C/c2ccc(OC)c(OCc3ccccc3)c2)cc1OC`, 2.91% (active).

Turning to `Cc1ccc(-c2nc(Nc3ccccc3C(=O)O)c3ccccc3n2)cc1`, the growth was 17.8%.

For the molecule `O=C1/C(=C/C=C/c2ccco2)SC(=S)N1CC(=S)C1C=CS(=O)(=O)C1` (centres undefined), the growth is 59.4%. Under `CCCn1c(NC(=O)c2cccc(C(N)=O)c2)nc2cc(CN3CCCCC3)ccc21` stands 91.4%. Under `COc1cc(C2CC(c3ccccc3)=Nc3c(N)nc(N)nc3N2)ccc1Oc1nc(Nc2ccc(F)cc2)nc(N(C)C)n1` (centres undefined) stands 26.1%; under `CC1(C)CC[C@]2(C(=O)O)CC[C@]3(C)C(=CCC4[C@@]5(C)C[C@@H](O)[C@@H]6OC(c7cccc(F)c7)OC[C@@]6(C)C5CC[C@]43C)C2C1` (some centres undefined), 9.5% (active). With `OCCn1cc(-c2nc3ccc4[nH]ncc4c3c3c2CCCC3)cn1`, the growth is 45.2%. On to `COc1ccc(N=Nc2c(N)nn3c(N)c(C#N)c(-c4ccc(C)cc4)nc23)cc1`, for which the growth was 52.1%.

`CCN1C(=O)N(CC)C2NNC(Sc3c(C(=O)O)c4ccccc4n(CCC(C)C)c3=O)=NC21` (centres undefined): the growth was -48.1% (active). As for `CCN(C(=O)CN1C(=O)/C(=C/c2ccco2)SC1=S)C1CCS(=O)(=O)C1` (centres undefined), the growth is 92.4%.

For the molecule `Cc1[nH]nc2ccc3nc(-c4cn[nH]c4C(F)(F)F)c4c(c3c12)CCCC4`, the growth is -0.0725% (active). As to `C=C1CCC2C3(C)COC(c4ccco4)OC3CCC2(C)C1CC(Sc1ccccc1)C1=CCOC1=O` (centres undefined), the growth is -21.6% (active). Turning to `CC(=O)NNc1ccc2nnc(-c3ccc(Br)cc3)n2n1`, the growth is 97.5%.
